HIF-2a block: HIF-2a inhibition. 786-0 RCC cells HIF-2a reporter, luciferase luminescence, overnight. inhibition, % at 18.8 µM. actives 0.72% (n = 360,000);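 active = inhibition of the luminescence signal of 40% or more relative to plate controls, in a single-dose primary screen at 18.75 µM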
CF NFkB block: blocks PAF-induced NF-kB reporter in cystic fibrosis cells; KKLEB NF-kB-GFP reporter, GFP fluorescence overnight; inhibition, % at 5 µM; actives 0.86% (n = 360,000);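 active = at least 50% inhibition at 5 µM, scaled per plate between neutral and stimulator controls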;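 note: PAF is a Pseudomonas aeruginosa culture filtrate used as stimulus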
hiPSC survival: hiPSC single-cell survival enhancement; survival enhancement, % at 20 µM; actives 0.044% (n = 360,000); ATPlite luminescence; 100% = ROCK inhibitor wells, 0% = DMSO; in the data active = survival enhancement above about 18%;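 note: cells exposed to compounds for 16 hours before the ATP read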
KKLEB tox: counter-screen for CF NF-kB inhibitors: cytotoxicity; activity change (cytotoxicity), % at 5 µM; actives 0.36% (n = 360,000); KKLEB CF airway cells viability, ATPlite luminescence, overnight; hits give low values; cells stimulated with P. aeruginosa culture filtrate;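 active = corrected activity change at or below -50% at 5 µM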
PPC-1+TRAIL kill: kills PPC-1 cancer cells in the presence of TRAIL. AID 1443. cell killing (% activity), % at 4 µM or 5 µM. actives 0.41% (n = 220,000). PPC-1 cells + TRAIL, ATPLite viability luminescence;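 active = cell killing above 50% in the first pass at 4 µM, then a duplicate retest at 5 µM averaging 50% or more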
TRAIL sens C8: caspase-8 TRAIL sensitization; NB7+C8 cells + TRAIL, ATPlite viability luminescence; inhibition (viability loss, TRAIL sensitization), % at 10 µM; actives 1% (n = 360,000);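 active = compounds causing at least 50% loss of cell viability in the single-dose screen, relative to plate controls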
A number is an active result. Hits are enriched below; roughly 2.2% of the tested compounds scored in any of these assays.

For Nc1ccccc1C(=O)NN=Cc1cccc([N+](=O)[O-])c1 the results were HIF-2a block inactive, CF NFkB block inactive, hiPSC survival inactive, KKLEB tox inactive and TRAIL sens C8 59.
Screening COc1ccc(CN(C)C(=O)C(Cc2ccccc2)NC(=O)c2ccccc2)cc1F (centres undefined) returned HIF-2a block inactive, CF NFkB block inactive, hiPSC survival inactive, KKLEB tox inactive and TRAIL sens C8 inactive.
COc1ccc(-c2oc3ccc(-c4ccc(OC)nc4)cc3c2-c2ccc(OC)cc2)cc1 was read as HIF-2a block inactive, CF NFkB block inactive, hiPSC survival inactive, KKLEB tox inactive and TRAIL sens C8 inactive.
`CCc1cccc(CC)c1-n1c(SCC(=O)N2CCCc3ccccc32)nc(O)cc1=O` gave HIF-2a block inactive, CF NFkB block inactive, hiPSC survival inactive, KKLEB tox inactive and TRAIL sens C8 inactive.
`COc1ccc(/C=C2\SC(=S)N(CCCC(=O)N3CCOCC3)C2=O)cc1` gave HIF-2a block 68, CF NFkB block inactive, hiPSC survival inactive, KKLEB tox inactive and TRAIL sens C8 inactive.
For CCOC(=O)c1cccc(NC(=O)c2ccc3c(c2)OCO3)c1 the results were HIF-2a block inactive, CF NFkB block inactive, hiPSC survival inactive, KKLEB tox inactive and TRAIL sens C8 inactive.
For O=C(CN1CC(c2ccccc2)CC1=O)N/N=C/c1cc(Br)ccc1O (centres undefined) the results were HIF-2a block inactive, CF NFkB block inactive, hiPSC survival inactive, KKLEB tox inactive, PPC-1+TRAIL kill inactive and TRAIL sens C8 52.0.
`N#Cc1ccccc1NC(=O)COC(=O)/C=C/c1cn(-c2ccccc2)nc1-c1ccc(Cl)cc1` gave HIF-2a block inactive, CF NFkB block inactive, hiPSC survival inactive, KKLEB tox inactive, PPC-1+TRAIL kill inactive and TRAIL sens C8 61.0.
CCN(Cc1ccccc1)C(=O)C(=O)c1cn(CC(=O)N2CCCC2)c2ccccc12 was read as HIF-2a block inactive, CF NFkB block inactive, hiPSC survival inactive, KKLEB tox inactive and TRAIL sens C8 inactive.
For Cc1ccnc(NC(=O)CNC(=O)c2sc3ccccc3c2Cl)c1 the results were HIF-2a block inactive, CF NFkB block inactive, hiPSC survival inactive, KKLEB tox inactive and TRAIL sens C8 inactive.
Screening C/C(=N\NC(=O)c1nn(C)c(C)c1Br)c1cccc(NC(=O)c2ccc(F)cc2)c1 returned HIF-2a block inactive, CF NFkB block inactive, hiPSC survival inactive, KKLEB tox inactive, PPC-1+TRAIL kill inactive and TRAIL sens C8 52.9.
Screening CC(=O)N(C1CC(C)C(C#N)(C#N)C1(C#N)C#N)N(C)C (centres undefined) returned HIF-2a block 46, CF NFkB block inactive, hiPSC survival inactive, KKLEB tox inactive, PPC-1+TRAIL kill inactive and TRAIL sens C8 inactive.
For C/C(=N\NC(=O)c1ccc(O)cc1)c1cccc(NC(=O)c2ccccc2C)c1 the results were HIF-2a block inactive, CF NFkB block inactive, hiPSC survival inactive, KKLEB tox inactive and TRAIL sens C8 62.6.
Screening CC(=O)Nc1ccc2c(c1)Cc1c-2cc(Cl)c(NC(C)=O)c1Cl returned HIF-2a block inactive, CF NFkB block inactive, hiPSC survival inactive, KKLEB tox inactive and TRAIL sens C8 inactive.
Screening COc1ccc(S(=O)(=O)N2CCC(C(=O)NCCC3=CCCCC3)CC2)cc1C returned HIF-2a block inactive, CF NFkB block inactive, hiPSC survival inactive, KKLEB tox inactive, PPC-1+TRAIL kill inactive and TRAIL sens C8 54.
O=C(CCl)N(C/C=C/c1ccccc1)c1ccc2c(c1)OCCO2 was read as HIF-2a block inactive, CF NFkB block 92, hiPSC survival inactive, KKLEB tox -100, PPC-1+TRAIL kill inactive and TRAIL sens C8 92.
Screening Cn1c(-c2cccs2)[n+](C)c2ccccc21 returned HIF-2a block inactive, CF NFkB block inactive, hiPSC survival inactive, KKLEB tox inactive, PPC-1+TRAIL kill inactive and TRAIL sens C8 inactive.
Screening COc1cccc(/C=C/C(=O)OCC(=O)N2CCCC2)c1OC returned HIF-2a block inactive, CF NFkB block inactive, hiPSC survival inactive, KKLEB tox inactive and TRAIL sens C8 inactive.
For CC[N+](CC)(CC)CCOc1cccc(OCC[N+](CC)(CC)CC)c1OCC[N+](CC)(CC)CC the results were HIF-2a block inactive, CF NFkB block inactive, hiPSC survival inactive, KKLEB tox inactive and TRAIL sens C8 inactive.
Cc1csc(CNc2ncnc3ccc(-c4cccnc4)cc23)c1 was read as HIF-2a block inactive, CF NFkB block inactive, hiPSC survival inactive, KKLEB tox inactive and TRAIL sens C8 inactive.
Screening CCN(CC)CCNC(=O)C(=O)NCC1OCCN1S(=O)(=O)c1ccc2c(c1)OCCO2 (centres undefined) returned HIF-2a block inactive, CF NFkB block inactive, hiPSC survival inactive, KKLEB tox inactive, PPC-1+TRAIL kill inactive and TRAIL sens C8 inactive.
For CS(=O)(=O)c1nc(-c2ccccc2)cc(C(F)(F)F)n1 the results were HIF-2a block 93.8, CF NFkB block 94.9, hiPSC survival inactive, KKLEB tox -72.9, PPC-1+TRAIL kill inactive and TRAIL sens C8 59.0.
For Cc1ccc(N=C2SC(C(=O)Nc3ccc(OC(F)(F)F)cc3)C(N)=C2C(=O)Nc2c(C)cc(C)cc2C)cc1 (centres undefined) the results were HIF-2a block inactive, CF NFkB block 72.1, hiPSC survival inactive, KKLEB tox -59.9, PPC-1+TRAIL kill inactive and TRAIL sens C8 inactive.
For CC(C)c1ccc(/C=c2\sc3n(c2=O)C(N)=C(C#N)C(c2ccc(C(C)C)cc2)C=3C(N)=O)cc1 (centres undefined) the results were HIF-2a block inactive, CF NFkB block inactive, hiPSC survival inactive, KKLEB tox inactive and TRAIL sens C8 62.8.
Screening COc1ccc(C=C2CS(=O)(=O)CC(=Cc3ccc(OC)cc3)C2=O)cc1 returned HIF-2a block 86, CF NFkB block 92, hiPSC survival inactive, KKLEB tox inactive and TRAIL sens C8 inactive.
Screening Cc1ccc(NC(=O)c2cc3ccccc3o2)nc1 returned HIF-2a block inactive, CF NFkB block inactive, hiPSC survival inactive, KKLEB tox inactive and TRAIL sens C8 59.
For CC(=O)N(C1=C(Cl)C(=O)c2ccccc2C1=O)C1CCCCC1 the results were HIF-2a block 82.0, CF NFkB block inactive, hiPSC survival inactive, KKLEB tox inactive, PPC-1+TRAIL kill inactive and TRAIL sens C8 inactive.
Screening O=C(Nc1ccc2c(c1)OCCO2)c1ccc(NC(=O)C2CCCO2)cc1 (centres undefined) returned HIF-2a block 58, CF NFkB block inactive, hiPSC survival inactive, KKLEB tox inactive, PPC-1+TRAIL kill inactive and TRAIL sens C8 inactive.
Screening CCN(CC)C(=O)C1CCCN(c2ncnc3c2cnn3-c2ccc(Cl)cc2)C1 (centres undefined) returned HIF-2a block 50.1, CF NFkB block inactive, hiPSC survival inactive, KKLEB tox inactive and TRAIL sens C8 inactive.
